Assay results reported in PubChem BioAssay (NCATS).
Values joined by “and” are separate entries in the source; they are usually repeats but may differ in a detail not shown here. Equal values may be shown once. Records with an inconclusive call do not appear. Active and inactive are the calls of the source. Unless noted, calls come from the whole dose curve; as a rule, active = well fitted curve in the direction sought with a large enough effect; inconclusive = small, poorly fitted or top-dose-only effect, or another doubt; inactive = no such curve, though single readings can be large; an effect the other way counts as inactive or inconclusive.

Columns and labels:
[1] = target: Voltage-gated inwardly rectifying potassium channel KCNH2 (Homo sapiens) (UniProt Q12809); assay: qHTS Assay for Small Molecule Inhibitors of the Human hERG Channel Activity (AID 588834);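 note: lower thallium flux fluorescence means stronger hERG block; nearly all actives have a fitted effect of over 50% in size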; note: potency is the fitted concentration of half-maximal effect
Summary of the method: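 Measured: FluxOR fluorescence after thallium stimulation in U2OS cells transduced with hERG by baculovirus. Compounds pre-incubated around 10 min; medium Opti-MEM with 2% FCS. AC50 from Hill equation.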

[2] = target: Luciferin 4-monooxygenase (Photinus pyralis) (UniProt P08659); assay: Biochemical firefly luciferase enzyme assay for NPC (AID 624030); note: nearly all actives have a fitted effect of over 70% in size; note: potency is the fitted concentration of half-maximal effect
Summary of the method: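 Counter-screen for direct inhibition of the luciferase enzyme by approved-drug library compounds, run at 10 nM enzyme in 50 mM Tris acetate (final). Luminescence was read within 5 min of enzyme-buffer addition and normalized to PTC124 versus DMSO (0%).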

[3] = S16 Schwann cell viability assay (CellTiter-Glo assay) (AID 624031);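 note: cellular ATP luminescence as a viability measure; series mostly up to about 58 µM; plate controls were DMSO-treated cells for no effect and cell-free wells for full effect; nearly all actives have a fitted effect of over 70% in size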
Summary of the method: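 Native S16 rat Schwann cells in DMEM/10% FBS without phenol red were incubated overnight, then exposed to compounds for 24 h at 37 °C/5% CO2. Viability was read as ATP luminescence (CellTiter-Glo), normalized to no-cell wells and DMSO (0%).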

[4] = S16 Schwann cell PMP22 intronic element firefly luciferase assay (AID 624032); note: nearly all actives have a fitted effect of over 30% in size; note: potency is the fitted concentration of half-maximal effect
Summary of the method: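 Rat S16 Schwann cells stably carrying a PMP22 intronic element-driven Fluc reporter were seeded overnight, then exposed to compounds for 24 h at 37 °C. Luminescence was normalized to PTC124 (positive control) and DMSO (0% activity).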

[5] = S16 Schwann cell PMP22 intronic element beta-lactamase assay (AID 624044; calls by dose curve; note: nearly all actives have a fitted effect of over 15% in size; note: potency is the fitted concentration of half-maximal effect)
Summary of the method: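 Rat S16 Schwann cells with beta-Lac driven by a PMP22 intronic element, compound-treated 24 h at 37 °C. LiveBLAzer FRET B/G read: 460 nm normalized to potassium clavulanate vs DMSO; 535 nm FRET as viability; concentration-effect curves classified.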

[6] = qHTS assay for small molecule activators of the p53 signaling pathway (AID 651743; active = well fitted activation curve with a large enough effect in the signal ratio, not every such curve was filed as active; the % refers to the signal ratio; note: series mostly up to about 92 µM; % of control where 0% means no effect); conditions: HCT-116 p53RE-bla, beta-lactamase FRET ratio, 16 h; activation: active compounds read high
Summary of the method: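 Cell-based beta-lactamase reporter (p53 response elements, HCT-116 background). After a 5-hour preincubation, cells received compound for 16 hours at 37 C; substrate development ran 2 hours at room temperature.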

[7] = qHTS assay for small molecule activators of the nuclear factor-kappa B (NF-kB) signaling pathway (AID 651749; active = well fitted activation curve with a large enough effect in the signal ratio; the % refers to the signal ratio; note: series mostly up to about 77 µM; % of control where 0% means no effect); conditions: NF-kB-bla ME-180 cells, beta-lactamase FRET ratio, 16 h; active compounds read high
Summary of the method: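 Screening used 2,000 ME-180 reporter cells per well exposed to pinned compound (23 nL) or DMSO; after 16 hr at 37C, beta-lactamase expression under NF-kB control was assessed through FRET.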

[8] = qHTS assay for environmental chemicals that activate the Aryl hydrocarbon Receptor (AhR) signaling pathway (AID 651777); conditions: 1A2-DRE human hepatoma cells, luciferase, 24 h; activation: active compounds read high; note: % of control where 0% means no effect; nearly all actives have a fitted effect of over 15% in size
Summary of the method: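 Human hepatoma 1A2-DRE cells, stably carrying a dioxin response element and CYP1A2 promoter driving luciferase, were exposed to compounds for 24 hr at 37 C and 5% CO2. Luciferase signal was then read after 30 min One-Glo at room temperature.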

[9] = target: Peroxisome proliferator-activated receptor alpha (Homo sapiens) (UniProt Q07869); assay: qHTS assay for small molecule agonists of the peroxisome proliferator-activated receptor alpha (PPARalpha) signaling pathway (AID 651778); conditions: PathHunter PPARalpha complementation, chemiluminescence, 6 h; active compounds read high; note: % of control where 0% means no effect
Summary of the method: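 Cells plated at 2,000/well and held overnight at 37 C, 5% CO2, then compound added by pin tool for 6 hr; after PathHunter detection reagent and 60 min at room temperature, chemiluminescence from enzyme complementation was read.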

[10] = target: Nuclear receptor ROR-gamma (Homo sapiens) (UniProt P51449); assay: qHTS assay for small molecule antagonists of the retinoid-related orphan receptor gamma (ROR-gamma) signaling pathway (AID 651802); note: nearly all actives have a fitted effect of over 60% in size; note: potency is the fitted concentration of half-maximal effect
Summary of the method: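 CHO, TET-inducible ROR + RORE-LUC reporter, 1536-well qHTS. Compound pinned, doxycycline added, 16hr 37C/5% CO2. ONE-Glo, 30 min RT, luminescence; signal drop scored as antagonism.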

[11] = qHTS assay for small molecule agonists of the antioxidant response element (ARE) signaling pathway (AID 651741; active = well fitted activation curve with a large enough effect in the signal ratio; the % refers to the signal ratio; note: potency is the fitted concentration of half-maximal effect; for activation: % of control where 0% means no effect)
Summary of the method: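 Compounds in DMSO are pinned onto HepG2 ARE-bla cells (2,000/well) that were preincubated 5 h; plates stay 16 h at 37 C, then beta-lactamase activity is detected with LiveBLAzer B/G substrate by fluorescence.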

[12] = target: Tumor necrosis factor (Homo sapiens) (UniProt P01375); assay: qHTS assay to identify small molecules that stimulate Tumor Necrosis Factor-alpha (TNF-alpha) secretion (AID 651757; active = well fitted curve in the direction sought with a large enough effect in the signal ratio; the % refers to the signal ratio; note: 0% is about no effect)
Summary of the method: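 Read-out is HTRF, a TR-FRET sandwich of cryptate- and XL665-labeled anti-TNF-alpha antibodies detecting cytokine secreted by THP-1 cells. Cells had been incubated with test compounds at 37 C for 17 hrs beforehand.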

[13] = qHTS assay to identify small molecules that stimulate interleukin-8 (IL-8) secretion (AID 651758; active = well fitted activation curve with a large enough effect in the signal ratio; the % refers to the signal ratio; note: 0% is about no effect)
Summary of the method: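 THP-1, 2000 cells/well; cpd 16 h, 37 C; add cryptate + XL665 anti-IL-8 Abs; RT 1-3 h; TR-FRET read.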

[14] = target: Glutaminase kidney isoform, mitochondrial (Homo sapiens) (UniProt O94925); assay: qHTS for Inhibitors of Glutaminase (GLS): LOPAC Validation (AID 624146);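 note: glutamate product detected by oxidase and peroxidase coupled Amplex red fluorescence gain; series mostly up to about 46 µM; % is set by controls: 0 for no effect and ±100 for the full control effect; nearly all actives have a fitted effect of over 60% in size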
Summary of the method: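 Read-out is an Amplex red fluorescence increase coupled through glutamate oxidase and HRP, measured before and after 30 min room-temperature incubation. hKGA is in 45 mM KH2PO4 (pH 8.2) with 0.02% Tween-20; glutamine added as 1mM solution.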

[15] = qHTS of Trypanosoma Brucei Inhibitors: LOPAC Validation (AID 624147); note: 0% is about no effect
Summary of the method: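 TbPYK + substrate in 50 mM TEA pH 7.2, 100 mM KCl, 10 mM MgCl2, 0.05% BSA, 0.01% Tween-20; cpd pinned; ADP 130 uM final; 45 min RT; Kinase-Glo Plus 10 min; luminescence endpoint.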

[16] = target: Glucagon-like peptide 1 receptor (Homo sapiens) (UniProt P43220); assay: qHTS of GLP-1 Receptor Agonists: LOPAC Validation (AID 624148);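 note: 0% is about no effect; higher luminescence signal means agonism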
Summary of the method: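 HEK293 cells stably co-expressing a cAMP-responsive luciferase reporter and a hypersensitive GLP-1R were plated 12 h at 37 °C and exposed to compounds for 4-6 hr at 37 °C, 5% CO2. Luminescence was read 12 min after adding detection reagent.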

[17] = qHTS of Nrf2 Activators: LOPAC Validation (AID 624149); note: 0% is about no effect
Summary of the method: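 Luminescence read-out of ARE-luciferase activation: AREc32_Fluc cells treated with compounds for 24 hr at 37 deg C, then lysed with Steady-Glo for 30 min at room temperature before reading.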

[18] = HTS Assay for Allosteric Antagonists of the Human D2 Dopamine Receptor: Hit Validation in HTRF (AID 624455);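 note: stable D1 dopamine receptor cell line scored for blocking the D1 response; % is set by controls: 0 for no effect and ±100 for the full control effect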
Summary of the method: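 First, antagonism was screened by calcium flux in a force-coupled, inducible Hek293 Trex D2 line challenged with EC80 dopamine. Hits then went into an HTRF assay in cells stably expressing D1, testing inhibition of the D1 response.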

[19] = qHTS assay for small molecule disruptors of the mitochondrial membrane potential - 5 hr assay (AID 651755; calls by dose curve; note: potency is the fitted concentration of half-maximal effect; nearly all actives have a fitted effect of over 40% in size)
Summary of the method: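 HepG2 cells, attached overnight at 37C, were exposed to compound or DMSO for 5 hr at 37C, 5% CO2. Mito-MPS dye was then added for 30 min, and fluorescence read at 490/535 nm (monomers) and 540/590 nm (aggregates).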

Tumor necrosis factor (Homo sapiens), sequence (P01375 whole entry, looked up): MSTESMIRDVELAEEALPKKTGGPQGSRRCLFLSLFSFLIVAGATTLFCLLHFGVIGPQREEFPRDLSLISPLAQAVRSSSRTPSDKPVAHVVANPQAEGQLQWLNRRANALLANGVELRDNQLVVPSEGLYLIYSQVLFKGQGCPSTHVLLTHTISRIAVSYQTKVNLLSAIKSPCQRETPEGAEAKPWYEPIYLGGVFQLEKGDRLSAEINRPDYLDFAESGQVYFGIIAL
Voltage-gated inwardly rectifying potassium channel KCNH2 (Homo sapiens), sequence (Q12809 whole entry, looked up): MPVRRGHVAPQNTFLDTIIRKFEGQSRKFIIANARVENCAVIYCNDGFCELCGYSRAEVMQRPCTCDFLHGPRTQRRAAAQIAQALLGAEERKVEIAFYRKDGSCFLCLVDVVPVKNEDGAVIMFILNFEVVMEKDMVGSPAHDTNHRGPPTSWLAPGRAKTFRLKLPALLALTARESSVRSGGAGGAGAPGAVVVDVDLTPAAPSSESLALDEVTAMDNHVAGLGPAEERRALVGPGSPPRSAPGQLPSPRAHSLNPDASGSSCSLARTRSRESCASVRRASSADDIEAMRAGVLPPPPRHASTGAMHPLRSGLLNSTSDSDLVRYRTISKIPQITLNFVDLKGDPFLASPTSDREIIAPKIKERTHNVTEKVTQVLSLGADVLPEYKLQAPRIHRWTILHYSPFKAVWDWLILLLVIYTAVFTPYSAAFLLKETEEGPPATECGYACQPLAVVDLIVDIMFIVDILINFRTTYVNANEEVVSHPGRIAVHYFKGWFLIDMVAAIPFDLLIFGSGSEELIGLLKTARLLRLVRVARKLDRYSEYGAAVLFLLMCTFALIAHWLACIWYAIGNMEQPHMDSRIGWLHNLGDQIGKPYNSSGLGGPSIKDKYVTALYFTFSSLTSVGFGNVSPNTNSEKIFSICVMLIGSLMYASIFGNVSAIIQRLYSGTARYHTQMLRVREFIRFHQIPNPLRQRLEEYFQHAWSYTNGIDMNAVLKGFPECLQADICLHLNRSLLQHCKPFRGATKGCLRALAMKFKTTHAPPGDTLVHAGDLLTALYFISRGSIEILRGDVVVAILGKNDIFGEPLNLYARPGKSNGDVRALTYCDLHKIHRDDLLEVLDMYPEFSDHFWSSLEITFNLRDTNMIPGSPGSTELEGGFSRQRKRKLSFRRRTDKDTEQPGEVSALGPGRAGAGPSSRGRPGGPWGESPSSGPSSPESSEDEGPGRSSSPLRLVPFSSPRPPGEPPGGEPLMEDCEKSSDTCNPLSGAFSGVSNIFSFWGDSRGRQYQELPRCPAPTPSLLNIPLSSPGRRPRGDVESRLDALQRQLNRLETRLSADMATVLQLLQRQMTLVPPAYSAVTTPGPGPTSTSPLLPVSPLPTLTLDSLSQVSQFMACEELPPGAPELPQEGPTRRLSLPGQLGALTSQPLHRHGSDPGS
Peroxisome proliferator-activated receptor alpha (Homo sapiens), sequence (Q07869 whole entry, looked up): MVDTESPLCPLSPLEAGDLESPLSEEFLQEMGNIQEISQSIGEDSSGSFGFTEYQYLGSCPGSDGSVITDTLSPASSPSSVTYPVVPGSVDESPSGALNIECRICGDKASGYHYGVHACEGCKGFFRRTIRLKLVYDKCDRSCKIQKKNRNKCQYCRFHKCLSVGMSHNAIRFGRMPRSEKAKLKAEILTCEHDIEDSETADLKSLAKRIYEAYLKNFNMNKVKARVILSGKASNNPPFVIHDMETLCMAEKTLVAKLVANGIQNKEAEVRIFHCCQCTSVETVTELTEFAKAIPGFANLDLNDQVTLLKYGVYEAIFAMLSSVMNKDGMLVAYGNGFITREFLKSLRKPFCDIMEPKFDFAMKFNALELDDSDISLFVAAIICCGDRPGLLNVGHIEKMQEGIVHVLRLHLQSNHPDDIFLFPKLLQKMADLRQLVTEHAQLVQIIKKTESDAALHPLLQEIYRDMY
Nuclear receptor ROR-gamma (Homo sapiens), sequence (P51449 whole entry, looked up): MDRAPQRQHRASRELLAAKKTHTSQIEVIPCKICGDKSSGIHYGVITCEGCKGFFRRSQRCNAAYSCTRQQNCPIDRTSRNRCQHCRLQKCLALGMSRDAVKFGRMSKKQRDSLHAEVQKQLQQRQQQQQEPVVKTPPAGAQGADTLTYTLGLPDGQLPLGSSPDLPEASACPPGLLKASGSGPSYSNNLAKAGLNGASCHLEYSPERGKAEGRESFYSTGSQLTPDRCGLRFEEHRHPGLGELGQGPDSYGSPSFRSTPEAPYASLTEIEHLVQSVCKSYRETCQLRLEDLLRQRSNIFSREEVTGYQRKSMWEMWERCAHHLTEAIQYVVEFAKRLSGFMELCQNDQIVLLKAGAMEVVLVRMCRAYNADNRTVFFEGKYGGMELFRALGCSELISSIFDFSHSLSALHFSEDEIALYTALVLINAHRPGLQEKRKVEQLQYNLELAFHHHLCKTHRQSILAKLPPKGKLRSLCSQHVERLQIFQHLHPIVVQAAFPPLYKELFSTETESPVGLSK
Luciferin 4-monooxygenase (Photinus pyralis), sequence (P08659 whole entry, looked up): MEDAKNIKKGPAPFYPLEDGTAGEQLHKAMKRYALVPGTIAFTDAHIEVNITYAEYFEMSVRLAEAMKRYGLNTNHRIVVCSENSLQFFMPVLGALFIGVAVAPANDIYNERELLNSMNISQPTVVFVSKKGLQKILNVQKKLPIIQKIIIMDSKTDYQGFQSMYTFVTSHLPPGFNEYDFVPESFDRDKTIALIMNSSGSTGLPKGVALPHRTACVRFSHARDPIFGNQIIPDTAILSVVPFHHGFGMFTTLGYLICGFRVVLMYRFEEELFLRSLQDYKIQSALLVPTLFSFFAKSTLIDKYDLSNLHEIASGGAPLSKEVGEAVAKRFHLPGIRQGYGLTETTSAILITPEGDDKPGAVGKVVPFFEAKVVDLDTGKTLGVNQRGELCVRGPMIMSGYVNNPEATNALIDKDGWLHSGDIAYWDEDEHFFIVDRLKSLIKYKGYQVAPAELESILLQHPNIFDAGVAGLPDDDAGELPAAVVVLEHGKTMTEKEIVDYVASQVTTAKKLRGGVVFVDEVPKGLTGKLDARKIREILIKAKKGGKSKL
Glucagon-like peptide 1 receptor (Homo sapiens), sequence (P43220 whole entry, looked up): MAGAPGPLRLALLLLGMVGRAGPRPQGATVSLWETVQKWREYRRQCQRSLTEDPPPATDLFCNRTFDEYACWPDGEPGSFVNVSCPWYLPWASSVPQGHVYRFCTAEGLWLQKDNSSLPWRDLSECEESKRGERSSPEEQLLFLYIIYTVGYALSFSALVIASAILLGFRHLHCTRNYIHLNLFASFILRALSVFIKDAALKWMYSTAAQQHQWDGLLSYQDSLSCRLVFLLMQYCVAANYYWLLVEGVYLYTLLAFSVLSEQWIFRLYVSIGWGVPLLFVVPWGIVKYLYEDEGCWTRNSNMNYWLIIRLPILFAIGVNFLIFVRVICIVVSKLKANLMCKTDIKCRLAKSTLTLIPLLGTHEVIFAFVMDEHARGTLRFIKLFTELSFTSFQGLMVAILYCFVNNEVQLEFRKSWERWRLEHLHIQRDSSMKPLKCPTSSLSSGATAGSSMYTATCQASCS
Glutaminase kidney isoform, mitochondrial (Homo sapiens), sequence (O94925 whole entry, looked up, canonical isoform): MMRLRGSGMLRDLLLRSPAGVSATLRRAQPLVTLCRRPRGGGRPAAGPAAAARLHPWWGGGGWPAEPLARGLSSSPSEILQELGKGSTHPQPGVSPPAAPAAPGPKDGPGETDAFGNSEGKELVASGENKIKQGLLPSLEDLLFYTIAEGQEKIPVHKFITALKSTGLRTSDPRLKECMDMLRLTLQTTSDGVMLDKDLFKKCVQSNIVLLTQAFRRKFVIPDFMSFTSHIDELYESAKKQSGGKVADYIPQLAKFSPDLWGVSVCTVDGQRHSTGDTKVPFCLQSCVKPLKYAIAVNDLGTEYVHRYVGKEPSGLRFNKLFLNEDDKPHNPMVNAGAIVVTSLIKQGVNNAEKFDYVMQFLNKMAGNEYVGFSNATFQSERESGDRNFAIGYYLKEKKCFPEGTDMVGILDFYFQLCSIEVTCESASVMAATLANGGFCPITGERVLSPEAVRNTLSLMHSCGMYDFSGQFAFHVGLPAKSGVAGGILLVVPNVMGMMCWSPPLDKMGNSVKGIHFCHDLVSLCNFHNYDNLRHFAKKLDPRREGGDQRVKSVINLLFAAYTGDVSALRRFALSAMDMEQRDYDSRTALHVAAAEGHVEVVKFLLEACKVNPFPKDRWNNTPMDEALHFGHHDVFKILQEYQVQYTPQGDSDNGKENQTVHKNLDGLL

CC(=O)Nc1ncc([N+](=O)[O-])s1
inactive: Potency [1] | Potency [2] | Potency [3] | Potency [4] | Potency [5]

O=C(O)c1ccc(S(=O)(=O)N(Cl)Cl)cc1
inactive: Potency [1] | Potency [2] | Potency [3] | Potency [4] | activation [6] -0.128% | activation [7] -0.114% | activation [8] 0.0057% | max response [9] 7.46% | Potency [10]

OC[C@H]1O[C@@H]2O[C@H]3[C@H](O)[C@@H](O)[C@@H](O[C@H]4[C@H](O)[C@@H](O)[C@@H](O[C@H]5[C@H](O)[C@@H](O)[C@@H](O[C@H]6[C@H](O)[C@@H](O)[C@@H](O[C@H]7[C@H](O)[C@@H](O)[C@@H](O[C@H]8[C@H](O)[C@@H](O)[C@@H](O[C@H]1[C@H](O)[C@H]2O)O[C@@H]8CO)O[C@@H]7CO)O[C@@H]6CO)O[C@@H]5CO)O[C@@H]4CO)O[C@@H]3CO
inactive: Potency [1] | Potency [2] | Potency [3] | Potency [4] | Potency [11] | activation [7] -1.13% | outcome [12] | max response [9] -4.97% | Potency [10]

C/C=C/c1ccc(O)c(OC)c1
inactive: Potency [1] | Potency [2] | Potency [3] | Potency [4] | activation [6] -3.74% and -0.0356% | outcome [12] | outcome [13] | activation [8] 3.77% and 1.82% | max response [9] -4.52% and -2.32% | Potency [10]
active: Potency [11] 30.6 µM and 42.2 µM

NS(=O)(=O)Cc1noc2ccccc12
inactive: Potency [1] | Potency [2] | Potency [3] | Potency [4] | Potency [5]

OC(C#CCN1CCCC1)(c1ccccc1)c1ccccc1
inactive: Potency [2] | Potency [3] | Potency [4] | Potency [5]
active: Potency [1] 22.4 µM

CCOc1ccccc1C(N)=O
inactive: Potency [1] | Potency [2] | Potency [3] | Potency [4] | Potency [11] | activation [6] 1.59% | outcome [12] | activation [8] 0.471% | max response [9] -1.03% | Potency [10]

O=c1[nH]c(=O)n([C@H]2C[C@H](O)[C@@H](CO)O2)cc1F
active: Potency [5] 0.0056 µM
inactive: Potency [1] | Potency [2] | Potency [3]

CC(C)Nc1cccnc1N1CCN(C(=O)c2cc3cc(NS(C)(=O)=O)ccc3[nH]2)CC1
active: Potency [1] 8.91 µM | Potency [4] 14.4 µM
inactive: Potency [2] | Potency [3] | Potency [5]

Cc1ccccc1OCC(O)CO (centres undefined)
inactive: Potency [1] | Potency [2] | Potency [3] | Potency [4] | Potency [5]

CN=C(N)NCCC[C@H](N)C(=O)O
inactive: outcome [14] | outcome [15] | outcome [16] | outcome [17] | outcome [18]

COc1cc([C@H]2Oc3cc([C@H]4Oc5cc(O)cc(O)c5C(=O)[C@@H]4O)ccc3O[C@@H]2CO)ccc1O
active: Potency [19] 26.6 µM

Oc1c(Cl)cc(Cl)c(Cl)c1Cc1c(O)c(Cl)cc(Cl)c1Cl
active: Potency [19] 3.35 µM | Potency [10] 1.06 µM

COc1ccc(C(=O)c2ccccc2)c(O)c1
inactive: outcome [12] | Potency [10]

O=C(CCCN1CC=C(n2c(=O)[nH]c3ccccc32)CC1)c1ccc(F)cc1
inactive: Potency [2] | Potency [3] | Potency [4]

Cc1cc(CC(=O)O)c(C)n1-c1ccc(Cl)cc1
inactive: Potency [2] | Potency [4]

CN1CCc2cccc3c2[C@H]1Cc1ccc(O)c(O)c1-3
inactive: Potency [5]
active: Potency [4] 14.4 µM

Cc1cc2c(OCC(CNC(C)(C)C)OC(=O)c3ccccc3)cccc2[nH]1 (centres undefined)
inactive: Potency [2] | Potency [3] | Potency [5]
active: Potency [4] 18.1 µM

CN(C)CCC[C@@]1(c2ccc(F)cc2)OCc2cc(C#N)ccc21
inactive: Potency [2] | Potency [3] | Potency [4]

FC(F)(F)C(F)(F)C(F)(F)C(F)(F)C(F)(F)C(F)(F)C(F)(F)C(F)(F)Br
inactive: Potency [2] | Potency [3] | Potency [4] | Potency [5]

CC1(COc2ccc(CC3SC(=O)NC3=O)cc2)CCCCC1 (centres undefined)
inactive: Potency [3] | Potency [4] | Potency [5] | activation [7] 0.57%
active: Potency [2] 16.1 µM

CC1(C)OC[C@@H]2O[C@@]3(C(=O)O)OC(C)(C)O[C@H]3[C@@H]2O1
inactive: Potency [1] | Potency [11] | activation [7] 0.144% | activation [8] 1.2% | max response [9] -1.9%

CCOC(=O)c1c(N)sc2c1CCN(Cc1ccccc1)C2
inactive: Potency [2] | Potency [3]
active: Potency [4] 36.1 µM
